In the library only some 0.47% were active in any assay of this set; here they are far more common.
AID inhibitor = Primary qHTS assay for inhibitors of Activation Induced Cytidine Deaminase (AID): AID signal. Single-stranded DNA cytosine deaminase (Homo sapiens), Q9GZX7. AID deamination FRET fluorescence, UDG-coupled, 4 h. Potency, µM (series often up to 115 µM), hits mostly inhibitors. actives 0.32% (n = 91,000); note: nearly all actives have a fitted effect of over 25% in size
Target sequence (Q9GZX7 whole entry, looked up): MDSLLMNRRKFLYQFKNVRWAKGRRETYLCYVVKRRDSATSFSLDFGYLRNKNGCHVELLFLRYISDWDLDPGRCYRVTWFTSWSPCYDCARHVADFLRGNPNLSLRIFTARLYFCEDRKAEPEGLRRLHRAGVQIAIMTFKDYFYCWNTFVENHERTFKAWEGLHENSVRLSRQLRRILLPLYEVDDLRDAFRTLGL
UDG counter = Primary qHTS assay for inhibitors of Activation Induced Cytidine Deaminase (AID): UDG Counterscreen signal | Potency, µM (titrated, usually from 115 µM), without a hit: top-dose activity change, negative = inhibition, usual class: inhibitors | FRET deamination/UDG coupled assay, UDG read, 4 h | actives 0.14% (n = 91,000) | Uracil-DNA glycosylase; note: nearly all actives have a fitted effect of over 65% in size
An asterisk follows results filed as active; i = inactive; ? = inconclusive; [ ] = another dose, or the depositor's remark. Calls come from the whole dose curve; as a rule, active = well fitted curve in the direction sought with a large enough effect; inconclusive = small, poorly fitted or top-dose-only effect, or another doubt; inactive = no such curve, though single readings can be large; an effect the other way counts as inactive or inconclusive. % is set by controls: 0 for no effect and ±100 for the full control effect; potency is the fitted concentration of half-maximal effect.

SMILES	AID inhibitor	UDG counter
CCCCC1CCC(C(=O)N2CC(=O)Nc3ccc(F)cc3C2c2ccc(F)cc2)CC1 (stereo unspecified)	35µM*	-23%
COc1ccc(OC)c(-c2noc(CSc3nnc(-c4ccccc4)n3-c3ccccc3)n2)c1	i	5%
Clc1ccc(N=Cc2ccc3ccccc3c2)cc1Cl	i	5%
O=C(O)CSCc1ccncc1	i	-4%
O=C(O)c1cccc(NC(=O)c2cccc(S(=O)(=O)Nc3cccc(C(=O)O)c3)c2)c1	i	-7%
O=C(NC1CC1)C1CCN(Cc2nc(-c3ccccc3)no2)CC1	i	12%
COc1ccc(OCCn2c(C3CC(=O)N(c4ccc(F)cc4)C3)nc3ccccc32)cc1 (stereo unspecified)	?	-26%
COc1cccc(C(=O)N(Cc2ccc(C)o2)C2CCS(=O)(=O)C2)c1 (stereo unspecified)	i	6%
CCOc1ccc(Nc2nnc(-n3nc(C)cc3C)c3ccccc23)cc1	i	79µM*
CSc1ccc(/C=C2\COc3ccccc3C2=O)cc1	i	7%
Cn1nc(CC(=O)Nc2ccc(S(=O)(=O)N3CCCCCC3)cc2)c2ccccc2c1=O	i	-4%
Cc1n[nH]c(C)c1S(=O)(=O)Nc1cccc([N+](=O)[O-])c1	i	11%
COc1cccc(C2CC(=O)Nc3ccsc32)c1OC (stereo unspecified)	i	1%
CCCCc1c(C)c2ccc(OC)c(/C(C)=N/O)c2oc1=O	i	6%
CCc1cccc(NC(=O)c2c(C)oc3ncnc(N4CCCCC4)c23)c1	i	89µM*
O=C(CC1N=C2c3ccccc3N=C(SCc3ccccc3Cl)N2C1=O)NC1CCCCC1 (stereo unspecified)	i	89µM*
CCCn1cc(S(=O)(=O)c2ccc(C)cc2)c(=O)c2cc(OC)c(OC)cc21	i	-6%
Cc1cc(S(=O)(=O)C(CNC(=O)COc2ccccc2)c2cccs2)ccc1F (stereo unspecified)	i	0%
CCn1cc(S(=O)(=O)c2ccc(OC)cc2)c(=O)c2cc(F)c(N3CCC(C)CC3)cc21	18µM*	-26%
CCOC(=O)c1cccc(NC(=O)c2oc3c(c2C)-c2[nH]ncc2CC3)c1	?	-20%[57.5 µM]
Cc1nc(-c2ccncc2)[nH]c(=O)c1CC(=O)N(C)C(C)C(C)(C)C (stereo unspecified)	i	3%
COC1=C(OC)C(=O)c2ccccc2C1=O	45µM*	-17%
Cc1ccc(NC(=O)CCN2CCN(CCO)CC2)cc1C	i	34%
C=CCNC(=O)COCC(=O)O	i	3%
Cc1cccc(-c2nc(CN3CCCC(C(=O)N4CCN(c5cc(Cl)ccc5C)CC4)C3)c(C)o2)c1 (stereo unspecified)	?	89µM*
SMILES	AID inhibitor	UDG counter
CC(C)(C)c1ccc(S(=O)(=O)N2CCC(c3ccncc3)CC2)cc1	?	-8%
CCN(CC)c1cc(C)c2cc(NC(=O)c3cccc(OC)c3)ccc2n1	79µM*	-18%
CCCN(C(=O)Cc1nc(-c2ccc(OC)cc2)no1)c1ccccc1C	?	-3%
CC[C@@H]1CC2C3CCC4=C/C(=N/O)CC[C@]4(C)C3CC[C@]2(C)[C@H]1/C(C)=N/O (stereo partly specified)	i	-11%
CCCCOc1c(Cl)cc(C(=O)N(Cc2ccc(C)o2)C2CCS(=O)(=O)C2)cc1Cl (stereo unspecified)	?	89µM*
CCN1CCN(CCCNC(=O)c2cnn(-c3ccc(C)cc3)c2C2CCN(C(=O)OC(C)(C)C)CC2)CC1	i	10%
Cc1ccc(/C=N/NC(=O)CCc2ccccc2)cc1	i	-6%
O=C(CCc1nc2ccccc2[nH]1)NC1CCSc2c(F)cccc21 (stereo unspecified)	i	-5%
Cc1ccc(C)c(N2CCN(CCCNC(=O)c3cnn(-c4ccc(F)cc4)c3C3CCN(C(=O)OC(C)(C)C)CC3)CC2)c1	28µM*	-28%
O=C1C(SCCO)=C(SCCO)C(=O)c2ccccc21	11µM*	-10%
CCc1cccc(NC(=O)C2CCN(S(=O)(=O)c3cccc(-c4noc(C)n4)c3)CC2)c1	i	79µM*
N#CC1=C(N)OC2=C(C(=O)CC(c3ccccc3)C2)C1Cc1ccccc1 (stereo unspecified)	i	5%
CCN(C(=O)c1ccc2[nH]c(C)c(C)c2c1)C1CCS(=O)(=O)C1 (stereo unspecified)	i	0%
CCCCCCC1COC(c2ccc(Br)cc2)OC1 (stereo unspecified)	i	1%
Cc1ccc(C)c(N2CCN(CCCNC(=O)c3cnn(-c4ccccc4)c3C3CCN(C(=O)OC(C)(C)C)CC3)CC2)c1	i	38%
Cc1ccc(-n2ncc(C(=O)NCCc3ccccc3)c2C2CCN(C(=O)OC(C)(C)C)CC2)c(C)c1	25µM*	-21%
O=c1c2ccccc2cnn1Cc1coc(-c2cccc(Cl)c2)n1	i	3%
Cc1cc(N(CCO)Cc2ccccc2)n2nc(-c3ccc(C(C)(C)C)cc3)nc2n1	i	-2%
Cc1ccc(CN(Cc2ccco2)C(=O)COc2c(C)cc(C)cc2C)cc1	?	-30%
CCCC(=O)Nc1ccc(-c2csc(N)n2)cc1	i	-3%
Cc1nc(NC(=O)C2CC(=O)N(CC(C)C)C2)sc1C (stereo unspecified)	i	-3%
COc1ccc(OC)c(CNC(=O)c2nn(C)c3c2CS(=O)(=O)c2ccccc2-3)c1	40µM*	-3%
COCCCNC(=O)c1oc2c(c1C)-c1nn(Cc3cccc(Cl)c3)cc1CC2	89µM*	-14%[57.5 µM]
CCCCSCCCNC(=O)C1CCN(Cc2nc(-c3cccc(Br)c3)oc2C)CC1	i	?
COc1cc2c(=O)c(S(=O)(=O)c3ccc(C)cc3)cn(Cc3cccc(C)c3)c2cc1OC	40µM*	-19%
SMILES	AID inhibitor	UDG counter
Cc1ccc(C)c(N2CCN(CCCNC(=O)c3cnn(-c4cccc(Cl)c4)c3C3CCN(C(=O)OC(C)(C)C)CC3)CC2)c1	35µM*	-20%
CS(=O)(=O)NCCCNC(=O)c1cnc2ccccc2n1	i	-1%
COCCn1c(SCc2ccc(Br)cc2)nnc1-c1cccc(C)c1	i	1%
NC(=O)COc1ccc(C2CC(=O)Nc3nc(N4CCCCC4)sc32)cc1 (stereo unspecified)	22µM*	-15%
CCCN(CCC)CC(O)Cn1cc(/C=C/C(=O)c2ccc(Br)cc2)c2ccccc21 (stereo unspecified)	i	-4%
COc1ccc(C(=O)Nc2nc3c(s2)CCc2cc(OC)ccc2-3)cc1	i	79µM*
CC(C)c1ccc2c(c1)C1(CC(=O)Nc3c1sc(C(=O)O)c3-c1ccccc1F)C(=O)N2C (stereo unspecified)	i	2%
O=C(CSc1n[nH]c(-c2cc(Br)ccc2O)n1)N1CCCC1	i	0%
Cc1cc2c(cc1C)-c1ccccc1C2=O	i	-13%
CNc1nc(-c2ccccc2)c(C(=O)Nc2ccccc2)s1	i	9%
CCCCOc1ccc(CN2C(=O)C(=O)c3cc(C)ccc32)cc1OC	?	38%
Cc1cc(N(C)Cc2ccccc2)n2nc(-c3ccc(C(C)(C)C)cc3)nc2n1	35µM*	0%
Cc1ccc(CNC(=O)C(CC(C)C)NC(=O)c2ccccc2C)cc1 (stereo unspecified)	i	0%
Cc1nc2ccccc2nc1COC(=O)c1cccnc1	i	7%

From PubChem BioAssay
